Assay outcomes (PubChem BioAssay)
In the library only some 4.5% were active in any assay of this set; here they are far more common.
SKKanGAS inh: inhibitors of SKKanGAS S. pyogenes growth in kanamycin (SK-promoter or general growth effect) | inhibition, % at 7.5 µM | BacTiter-Glo, 6 h | actives 1.3% (n = 300,000);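 active = mean replicate score, as percent of positive control median, at least 50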;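 note: strain carries kanamycin resistance gene driven by streptokinase promoter and grows in 40 µg/ml kanamycin; loss of luminescence reflects streptokinase promoter inhibition or plain growth inhibition; 0% = median of DMSO wells and 100% = positive control at its reference dose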
PfHsp90 set2: inhibits growth of yeast expressing Plasmodium falciparum Hsp90 | AID 504621 | actives 0.32% (n = 310,000) | inhibition, % at 9.4 µM | S. cerevisiae expressing PfHsp90, BacTiter-Glo ATP, 48 h; yeast lacking PDR1 and PDR3 efflux regulators;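 active = every replicate shows inhibition above about 80%, whatever the replicate mean, limit read from the data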;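 note: 0% = DMSO neutral controls and 100% = 20 µM radicicol positive controls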
tim23-1 inh: growth inhibitors of tim23-1 mutant yeast | S. cerevisiae tim23-1 growth, BacTiter-Glo luminescence, 24 h | inhibition, % at 20 µM | actives 1.3% (n = 330,000);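 active = growth inhibition of the mutant yeast at or above 50%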;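 note: temperature-sensitive mutant grown at 25 °C; plate controls were DMSO-treated mutant yeast for no effect and medium wells lacking yeast for full effect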
NALP3 yeast inh: NALP3 inhibition in yeast; Yeast reconstituted NLRP3/ASC/caspase-1, beta-gal luminescence, 24 h; inhibition, % at 10 µM; actives 0.39% (n = 330,000); AID 2825;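 active = inhibition of 50% or more; inactive = inhibition below 50%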;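 note: plate controls were induced DMSO wells for no effect and uninduced yeast grown without galactose for full effect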
tim10-1 inh: growth inhibitors of tim10-1 mutant yeast. actives 2.2% (n = 330,000). inhibition, % at 20 µM. S. cerevisiae tim10-1 ts strain growth, BacTiter-Glo, 24 h. AID 463190;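 active = inhibition of at least 40%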;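 note: mutant grown at 25 °C; 0% = DMSO wells with yeast and 100% = wells holding no yeast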
TIM10 inh: growth inhibitors of TIM10 yeast strain | S. cerevisiae TIM10 strain growth, BacTiter-Glo luminescence, 24 h | inhibition, % at 10 µM | actives 1.4% (n = 330,000) | AID 463195;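 active = inhibition of 40% or more at the single tested concentration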;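 note: wild-type TIM10 isogenic control strain grown at permissive 25 °C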
tim10-1 conf: confirmation of tim10-1 mutant yeast growth inhibitors. actives 56% (n = 7,400). AID 463213. shares compounds with tim10-1 inh. inhibition, % at 20 µM. S. cerevisiae tim10-1 ts strain growth, BacTiter-Glo, 24 h;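 active = inhibition of yeast growth at or above a set limit in either of two repeat tests at 20 µM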;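 note: tim10-1 mutant grown at permissive 25 °C to find synthetic lethal compounds; 0% = DMSO yeast wells and 100% = medium wells without yeast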
Active calls of the source: *; ? = inconclusive; nt = no result given.

SMILES	SKKanGAS inh	PfHsp90 set2	tim23-1 inh	NALP3 yeast inh	tim10-1 inh	TIM10 inh	tim10-1 conf
Cc1ccc(SCC(=O)NNC(=O)c2ccccc2)c(C)c1	2	-4	10	6	-18	10	nt
COc1ccccc1C1CCN(C(=O)c2ccc(C(C)(C)C)cc2)CC1	43	20	42	-6	41*	27	33*
COc1ccc(C(CCNCc2ccccc2)c2ccc(F)cc2)cc1 (stereo not given)	-7	-4	19	30	46*	9	20
CC1CCC2C(=O)N(c3cc(Cl)ccc3OC(=O)c3ccco3)C(=O)C2C1 (stereo not given)	18	-5	41	3	41*	15	34*
O=C(OC1CCCCC1=O)c1cc(S(=O)(=O)N2CCOCC2)ccc1F (stereo not given)	-2	4	20	15	25	15	nt
CCCSc1oc(-c2ccco2)nc1S(=O)(=O)c1ccccc1	-4	18	33	14	43*	25	20
CC(C)(C)OC(=O)N1CCCC(C(=O)Nc2cccc(C(=O)N3CCCCC3)c2)C1 (stereo not given)	nt	19	nt	nt	nt	nt	nt
O=c1[nH]c2ccc(S(=O)(=O)N3CCCCC3)cc2[nH]1	2	3	4	3	2	5	nt
Cc1ccc(C)c(S(=O)(=O)N2CCN(C(=O)c3ccccn3)CC2)c1	nt	12	23	6	16	9	nt
Cc1ccccc1OCC(=O)NC(=S)Nc1ccc(Br)c(C)n1	?	-5	27	20	7	10	nt
O=C1C2C3CCCC3=C3CCCC3C2C(=O)N1c1ccc(Cl)cc1 (stereo not given)	11	10	39	-4	42*	16	31*
CN1CCN(C2Cc3cc(Cl)ccc3Sc3cc(F)ccc32)CC1 (stereo not given)	7	-16	10	35	15	32	nt
O=C1CCCCC1C(Nc1ccc(Cl)cc1)c1ccccc1 (stereo not given)	0	0	39	-7	13	32	nt
Cc1cc2nc(-c3ccc[nH]c3=O)[nH]c2cc1C	35	71	48	2	47*	35	35*
COc1ccc(N2CC(C(=O)Nc3nc4ccc(F)cc4s3)CC2=O)c(OC)c1 (stereo not given)	7	-3	12	-4	20	0	nt
Cc1cccc(C(=O)O/N=C(\N)c2ccc(Cl)cc2)c1	-3	0	34	19	37	35	nt
OCCC#Cc1c(-c2ccsc2)sc2ccccc12	-4	2	0	-20	46*	2	28
O=C(NCc1ccc2c(c1)OCO2)c1cc2n(n1)C(C(F)(F)F)CC(c1ccc3c(c1)OCO3)N2 (stereo not given)	4	-6	13	15	16	9	nt
CCOC(=O)c1oc2nc(C(C)C)c3c(c2c1N)CCC3	-4	12	37	24	43*	21	29
CC(=O)Nc1ccc(Oc2nc(-c3ccccn3)nc3ccccc23)cc1	3	-8	2	0	17	18	nt
CSc1ccc(CN2CCCC(N3CCN(c4ccccc4)CC3)C2)cc1 (stereo not given)	2	22	-2	33	6	2	nt
COc1ccc2sc(-c3ccc(S(C)(=O)=O)cc3)c(C#CCO)c2c1	nt	-11	47	17	43*	15	41*
COc1ccc(C(CCNC(C)c2ccccc2)c2ccc(F)cc2)cc1 (stereo not given)	2	6	45	29	51*	19	36*
COc1ccc(-c2nc(CN3CCN(C(=O)c4ccco4)CC3)c(C)o2)c(OC)c1C	-1	6	13	9	12	12	nt
Cc1cc(C)cc(NC(=O)C(c2ccccc2)N2CCN(CC(=O)NC3CC3)CC2)c1 (stereo not given)	nt	16	9	7	5	1	nt
SMILES	SKKanGAS inh	PfHsp90 set2	tim23-1 inh	NALP3 yeast inh	tim10-1 inh	TIM10 inh	tim10-1 conf
Cc1ccc(-c2[nH]nc3c2C(C)C(C#N)=C(N)O3)cc1 (stereo not given)	-15	-7	37	15	40*	40	32*
COc1ccccc1C(=O)N1CCN(c2nc3cc(C)c(C)cc3cc2C#N)CC1	-1	-57	34	6	43*	29	24
CCCCCCCCCCCCCCCC(=O)Nc1ccn(C2OC(CO)C(O)C2O)c(=O)n1 (stereo not given)	nt	-52	nt	nt	nt	nt	nt
O=C(CN1C(=O)CCOc2ccccc21)Nc1ccc(Cl)c(S(=O)(=O)N2CCOCC2)c1	nt	-4	-11	19	-7	-1	nt
CN1C2C=C3C(C#N)=C(N)C(C#N)(C#N)[C@@H](c4cccs4)C3C1CC2 (stereo not given in full)	1	0	2	4	10	13	nt
CC(=O)c1ccc2c(c1)c(C#N)c1ccccc1[n+]2[O-]	7	-46	48	35	68*	18	51*
CCCCCCC(C)NC(=S)Nc1cc(S(=O)(=O)N(C)C)ccc1C (stereo not given)	6	nt	4	1	41*	11	16
CCCNC(=S)N1CCN(c2nc(C)nc3sc4c(c23)CCCC4)CC1	22	1	26	16	43*	32	16
COc1ccc(NC(=O)COc2ccc3c(c2)OCO3)cc1	2	1	4	6	-52	2	nt
CC1CCN(c2nc(Cl)nc(Nc3ccc([N+](=O)[O-])cc3)n2)CC1	2	98*	40	34	46*	22	27
COc1cccc(-c2nn(C)c3sc(C(=O)NCc4ccccn4)cc23)c1	-2	-23	30	17	45*	13	18
CCOC(=O)c1ccc(S(=O)(=O)Nc2cc(C(C)(C)C)no2)cc1	4	nt	24	-14	41*	10	15
C[C@]12CCC(=O)C[C@@H]1CC[C@@H]1[C@@H]2CC[C@]2(C)C=CC[C@@H]12	14	7	33	42	52*	10	70*
N/C(=N\OC(=O)N1CCOCC1)c1ccc(Cl)cc1	-7	-4	33	13	61*	17	49*
COc1ccccc1Nc1nc(-c2ccc3c(c2)NC(=O)CO3)cs1	11	-3	4	20	23	29	nt
Cc1ccc2sc(N(CCCN(C)C)C(=O)c3ccc(S(=O)(=O)N4CCc5ccccc5C4)cc3)nc2c1C	6	10	20	15	40*	20	29
O=C(CNc1ccccc1)N/N=C/c1ccc([N+](=O)[O-])o1	4	nt	31	12	36	22	nt
CC(=O)c1cnc(Nc2cccc(Cl)c2Cl)s1	-2	2	22	34	-8	14	nt
Cc1ccc(S(=O)(=O)c2nc(S(C)(=O)=O)sc2N2CCCCC2C)cc1 (stereo not given)	4	-80	43	-96	42*	37	43*
CC(NC(=O)COC(=O)c1ccc([N+](=O)[O-])s1)c1ccccc1 (stereo not given)	4	4	10	13	18	20	nt
